High-throughput results: PubChem BioAssay, several laboratories
GluA2 TARP mod = modulators of GluA2-stargazin AMPA receptor complexes, primary screen, cell-based, membrane potential dye | Voltage-dependent calcium channel gamma-2 subunit (Mus musculus) + Glutamate receptor 2 … | HEK293 GluA2+stargazin, membrane potential dye (FDSS), glutamate EC50; hits were called plate by plate, in both directions | calls only at 30 µM | actives 3.5% (n = 40,000) | AID 1259245, 2017;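 active = any of four per-well response measures lying three or more SD from its plate-wide compound average, in either direction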
GIRK2 act = activators of NPY4-receptor-primed GIRK2 channels, summary, cell-based, HEK293, thallium flux | HEK293 GIRK2/NPY4 cells, thallium flux fluorescence | activation (% efficacy), % for hits at 37.5 µM | 34,000 tested, under 10 active;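 active = primary screen hit, no activity in plain HEK293 cells, and in GIRK2-only cells above 5% efficacy rising with concentration; inactive = the rest, including fluorescent compounds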;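 also: efficacy is normalized control-subtracted fluorescence 15 s after thallium addition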
The depositor's hits bear a star; i = inactive; / = no result shown; + = active, no number; [ ] = remark or other dose. Shown is part of a subset that was picked to be rich in hits.

SMILES	GluA2 TARP mod	GIRK2 act
Cc1ccccc1NC(=O)c1ccc(=O)n(Cc2ccccc2F)c1	i	i
COc1cccc(C(CNS(=O)(=O)Cc2ccccc2Cl)N2CCOCC2)c1 (centres undefined)	i	i
O=C(c1cccs1)N(C(=O)N1CCCCC1)c1cccc(Cl)c1	i	i
COc1ccc(S(=O)(=O)CCCC(=O)Nc2nc(-c3cc([N+](=O)[O-])cs3)cs2)cc1	+	i
COc1ccc(C(=O)/C=C/c2ccc(Cl)cc2)c(OC)c1	i	/
COc1ccc(CCNC(=O)C(=O)Nc2ccc(NC(C)=O)cc2)cc1	+	i
Cc1ccc(S(=O)(=O)NCCn2nc(-c3ccc(Cl)cc3)ccc2=O)cc1C	i	/
COc1ccc2nc(-c3cccc(NC(=O)Nc4ccc(F)cc4)c3)cn2n1	+	i
COCc1nc2ccccc2n1CC(O)COc1ccc(C(C)C)cc1 (centres undefined)	+	i
COc1ccc(S(=O)(=O)NCCOc2ccc(-c3ccc(F)cc3)nn2)cc1F	+	i
COc1ccc2sc(N(Cc3ccncc3)C(=O)c3ccccc3S(C)(=O)=O)nc2c1	i	i
c1ccc(CNc2nc(N3CCOCC3)nc3ccccc23)cc1	+	/
CCOc1ccc(OCCNC(=O)Cc2cccc3ccccc23)cc1	i	i
Cc1cc(NC(=O)c2c(F)cccc2F)n(-c2nc3c(cnn3-c3cccc(Cl)c3)c(=O)[nH]2)n1	i	i
COc1ccc(-c2ccc3c(N)c(-c4ccc(C#N)cc4)sc3n2)cc1	+	i
NC(=O)c1ccsc1NC(=O)C1CCCCC1	i	i
O=C(CCc1ccccc1)NCCC(O)c1ccccc1 (centres undefined)	+	i
CCC(=O)Nc1ccc(C(=O)NCCNC(=O)NCc2ccc(F)cc2)cc1	/	i
CCOc1ccc(CC(=O)Nc2nc3c(OC)cc([N+](=O)[O-])cc3s2)cc1	i	/
COc1ccc(/C=C2\Oc3cc(O)ccc3C2=O)cc1OC	+	/
COc1ccc(CCC(=O)NCCNC(=O)c2ccc(NC(C)=O)cc2)cc1	i	i
CC(C)(C)N1CC(c2nc3ccccc3n2Cc2ccc(Cl)cc2)CC1=O (centres undefined)	i	/
CC(C)OCCCNC(=O)C(=O)NC(C)c1ccccc1 (centres undefined)	i	i
O=C(CCCCn1c(=O)[nH]c2ccccc2c1=O)NC1CCCCCC1	i	i
CCCc1c(C(=O)NCc2ccccc2OC)nnn1-c1ccccc1	i	i
SMILES	GluA2 TARP mod	GIRK2 act
Cc1cc(C)c2sc(NC(=O)/C=C\c3ccccc3)nc2n1	+	i
O=C(CCCS(=O)(=O)c1ccccc1)Nc1ccc([N+](=O)[O-])cc1	i	i
COc1cc(OC)cc(C(=O)Nc2nnc(-c3ccc(Br)s3)o2)c1	+	i
COCCn1c(=S)[nH]c2cc(C(=O)N3CCc4ccccc4C3)ccc2c1=O	+	i
CC(C)Cn1c(SCc2ccccc2)nc2cc(C(=O)NC(C)C)ccc2c1=O	i	/
Cc1ccc(S(=O)(=O)CCCC(=O)Nc2ccccc2Oc2ccccc2)cc1	+	i
CCOc1ccc(NC(=O)Cc2csc(SCC(=O)c3ccc(F)cc3)n2)cc1	/	i
O=C(c1ccccc1)c1ccc(OCC(O)CN2CCN(c3ccccc3F)CC2)cc1 (centres undefined)	i	i
COc1ccc(Br)cc1C1SCCN1S(=O)(=O)c1cccc(C)c1 (centres undefined)	+	/
CCCc1c(C(=O)Nc2ccccc2F)nnn1-c1ccccc1	i	7.0%*[25 µM]
O=C(c1cccc(S(=O)(=O)N2CCOCC2)c1)N1CCCc2ccccc21	i	/
O=C(Nc1ccc(-c2ccc(N3CCCCC3)nn2)cc1)Nc1ccc2c(c1)OCO2	i	i
O=C(NCCOc1ccc2nnc(-c3ccccc3)n2n1)Nc1cccs1	+	i
COc1ccc(S(=O)(=O)CCC(=O)N(Cc2ccccc2)c2nc3ccccc3s2)cc1	i	i
Cc1cccn2c(=O)c(/C=N/O)c(NCCO)nc12	i	/
CCCS(=O)(=O)N1CCCc2cc(NS(=O)(=O)c3ccc(OC)c(OC)c3)ccc21	i	/
COc1ccc(CCS(=O)(=O)NCC2CCN(Cc3ccccc3)CC2)cc1	+	i
Cc1cccc(NC(=O)CSc2nc3nc(C)cc(C)c3c(=O)[nH]2)c1	i	/
O=c1nc(SCc2cccc([N+](=O)[O-])c2)c2c(n1CC1CCCO1)CCC2 (centres undefined)	i	i
Cc1oc(-c2cccc([N+](=O)[O-])c2)cc1C(=O)N1CCOCC1	i	i
CCOC(CNC(=O)C(=O)Nc1ccc(N2CCCS2(=O)=O)cc1)OCC	i	/
CCOc1ccccc1NC(=O)c1ccc(=O)n(Cc2ccccc2Cl)c1	+	i
CN(C1CCCC1)S(=O)(=O)c1ccc(C(=O)Nc2ccc(S(N)(=O)=O)cc2)cc1	i	/
CC1=C(C(=O)Nc2cccc(C(F)(F)F)c2)C(c2ccc(F)cc2)C2=C(CCCC2=O)N1 (centres undefined)	i	/
Cc1cc(C)n(-c2ccc(N3CCN(C(=O)COc4ncccn4)CC3)nn2)n1	/	i
SMILES	GluA2 TARP mod	GIRK2 act
CCOC(=O)c1ccc(S(=O)(=O)NCCOc2ccc(-c3ccc(OC)cc3)nn2)cc1	i	i
COc1ccc(OCC(=O)NCC2CCN(C3CCCC3)CC2)cc1	/	i
COc1cccc(CNC(=O)Cn2c(-c3ccc(F)cc3)ncc(C#N)c2=O)c1	i	i
O=C(CN1CCN(c2ccc(Cl)cc2)C1=O)N1CCN(c2ccccn2)CC1	i	i
CC(C)(C)c1ccc(NC(=O)NCC2CCN(c3ccccn3)CC2)cc1	i	i
CCCCN1CC(c2nc3ccccc3n2Cc2c(F)cccc2Cl)CC1=O (centres undefined)	+	/
COc1ccc(S(=O)(=O)CCC(=O)Nc2nc3ccc(Br)cc3s2)cc1	+	i
O=C(NCCN1CCOCC1)c1ccc(Cl)c(S(=O)(=O)N2CCCCC2)c1	i	/
CCOC(=O)c1c(NC(=O)COc2ccc(Cl)cc2)sc2c1CCN(Cc1ccccc1)C2	+	/
O=C(Cc1csc(Nc2cccc(Cl)c2)n1)NCc1ccc2c(c1)OCO2	i	i
CC(=O)N1CCc2ccc(NC(=O)NCc3cccs3)cc2C1	i	i
Cc1ccc(C(C)C)c(OCCCn2c(CCCO)nc3ccccc32)c1	i	i
COc1cc(C(=O)Nc2nnc(-c3cc(C)n(C)n3)o2)cc(OC)c1OC	+	i
CCN(C(=O)Cn1c(C2CC(=O)N(c3ccccc3C)C2)nc2ccccc21)c1ccccc1 (centres undefined)	i	i
O=C(Nc1ccc2c(c1)CN(S(=O)(=O)c1ccccc1)CC2)c1ccc2nsnc2c1	+	i
CCn1c(SCC(=O)N2CCN(C(c3ccccc3)c3ccccc3)CC2)nc2ccccc2c1=O	+	/
CCc1ccc(Oc2cc(N3CCC(C(=O)NCCCOC)CC3)ncn2)cc1	i	i
O=C(CC1CCCC1)Nc1nc(CSCc2ccc(F)cc2)cs1	+	i
O=C(N1CCC(Cn2cccn2)CC1)C1(c2cccs2)CCCC1	i	i
